In general, Kd refers to the equilibrium constant for the complex coming apart. Read a high Kd as weaker binding.

The test system of assay [1] is PRKG2.
Assay [2] concerns PRKX.
The test system of assay [3] is RAF1.
In assay [4] the test system is RIOK2.
In assay [5] the test system is PRKD3.
The subject of assay [6] is RIOK1.
Assay [7] has as its system PRKD1.
In assay [8] the test system is RET.
Assay [9] deals with RIOK3.
Assay [10] relates to PRKD2.

The structures appear in SMILES notation.
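Note: kd values determined as follow-up on hits from a single-replicate KINOMEscan panel screen.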

Turning to `Cn1cnc2c(N)ncnc21` [SKF-97623], the Kd in assay [1] is above 10000 nM. As for `CC[C@@H]1CO[C@H](C(=O)Nc2ccccc2)CN1c1cc(-c2ccc3c(N)n[nH]c3c2)nc(NC)n1` [GSK2376236], the Kd in [1] came to 400 nM; in assay [2] it was 130 nM. `Cc1ccc(NC(=O)Nc2ccc(Cl)c(C(F)(F)F)c2)cc1-c1ccc(C(=O)Nc2ccncc2)cc1` [GSK1398470] showed a Kd in assay [3] of 340 nM. On the same count and under the same terms, the figure for `Cc1ccc(NC(=O)Nc2ccc(Cl)cc2)cc1-c1ccc(C(=O)Nc2ccncc2)cc1` [GSK1398472] is 350 nM.

For the compound `CNCc1ccc2nc(NC(=O)c3ccc(C(C)(C)C)cc3)cn2c1`, the Kd in assay [4] was above 10000 nM. In the case of `COc1cccc(C2=C(Nc3cc(Cl)c(O)c(Cl)c3)C(=O)NC2=O)c1` [SB-390767], in assay [5], the Kd is above 10000 nM.

Regarding `CS(=O)(=O)CCNCc1nc(-c2ccc3ncnc(Nc4ccc(OCc5ccccc5)c(Cl)c4)c3c2)cs1.Cl` [GW582764], the Kd in [5] was above 10000 nM. The same measure, in the same setting: in the case of `COC(=O)C(Cc1ccccc1)NC(=O)NC1CCN(c2ccnc(Nc3ccc(F)cc3)n2)C1` (stereo not drawn) [GSK1379714] it was above 10000 nM; in that of `COc1ccc(Nc2nccc(N3CCC(NC(=O)c4cc5ccccc5s4)C3)n2)cc1` (stereo not drawn) [GSK1379738], above 10000 nM; in that of `FC(F)(F)c1ccccc1-c1cc(-c2c[nH]nc2-c2ccccn2)ccn1` [GW679396], above 10000 nM. In turn, `CNC(=O)c1ccc(C)c(-n2c(C)cc(OCc3ccc(F)cc3F)c(Br)c2=O)c1` gave a Kd in assay [1] above 10000 nM. Still for that read-out and setting: in the case of `Cn1cncc1C(=O)NC1CCN(c2ccnc(Nc3ccc(F)cc3)n2)C1` (stereo not drawn) [GSK1379717] it was above 10000 nM.

In assay [5], `Cc1ccccc1-c1cc(-c2c[nH]nc2-c2ccccn2)ccn1` [GW680061] registered a dissociation constant Kd above 10000 nM. Take `CNc1cc(-c2ccc3c(N)n[nH]c3c2)nc(N)n1` [GSK2224810]: the Kd came out at 39 nM in [1] and 1100 nM in assay [6].

As for `Cn1cncc1-c1cc2c(Nc3ccc(OCc4ccccc4)cc3)ncnc2cn1` [GW281179], the Kd in [1] stood at 3300 nM.

Turning to `Cc1c(Cn2c(C)c(C)n3c(=O)cc(N4CCOCC4)nc23)cccc1C(F)(F)F` [GSK2328680], the Kd in assay [1] was above 10000 nM. As to `COc1ccc(Nc2nccc(-c3ccc(NC(=O)c4cc5cc(F)ccc5[nH]4)cc3)n2)cc1` [GSK1229496], the Kd in [5] is above 10000 nM. For the compound `O=C(Nc1n[nH]c2cc(-c3ccsc3)ccc12)C1CC1` [SB-732932], the Kd in assay [7] is above 10000 nM; in assay [6] it was 180 nM. Compound `CNc1nc(-c2ccc3c(N)n[nH]c3c2)cc(N2C[C@@H](C(=O)Nc3ccccc3)CC[C@H]2C)n1` [GSK2298859] gave a Kd in assay [2] of 65 nM.

Consider `COc1ccc(Nc2nccc(N3CCC(NC(=O)C(C)c4ccc(Cl)cc4)C3)n2)cc1` (stereo not drawn) [GSK1379735], for which the Kd in [1] was above 10000 nM.

Consider `NS(=O)(=O)c1cccc(N/C=C2\C(=O)Nc3ccc(S(=O)(=O)Cc4c(Cl)cccc4Cl)cc32)c1` [GSK398099], for which the Kd in [1] is above 10000 nM. As for `Fc1ccc(-c2nn3cccc(F)c3c2-c2ccncc2)cc1` [GW475620], in [8], the Kd is above 10000 nM.

Turning to `CC(C)c1cc(-c2ccc3c(N)n[nH]c3c2)nc(N)n1` [GSK2250882], the Kd in assay [6] was 580 nM; in assay [9] it was 440 nM. In [10], `CN1c2ccc(-c3ccc(C(N)=O)cc3)cc2-c2[nH]ncc2S1(=O)=O` displayed a Kd above 10000 nM. As for `Nc1cccc(-c2ccc3c(N)n[nH]c3c2)n1` [GSK2192730], the figures for the Kd in [6] and in assay [9] were 390 nM and 490 nM, respectively.
